According to PubChem BioAssay (EPA / NIEHS):
Where “and” joins values, the source holds several entries; their conditions need not be identical. Equal values may be shown once. More than one record can exist for a structure, and the calls need not agree. Calls of active or inactive are those of the source. The calls were made as follows: active = hit-call score of the fitted dose curve at least 0.9, where 1 is the maximum; inactive = score below 0.9.

Experiments:
[1] = ATG_CRE_CIS: Attagene CIS-FACTORIAL HepG2 Assay for human cAMP Responsive Element (CRE) binding protein 3 (AID 2282926); conditions: HepG2 CRE cis-reporter, Attagene multiplexed mRNA; actives raise or lower the signal
Summary of the method: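 Human liver HepG2, transient MRTU transfection, 24 h compound exposure. Total RNA → oligo(dT) RT → PCR → 6-FAM primer extension → HpaI cut → CE. Activity called both directions vs DMSO.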

[2] = target: CCAAT/enhancer-binding protein beta (Homo sapiens) (UniProt P17676); assay: ATG_C_EBP_CIS: Attagene CIS-FACTORIAL HepG2 Assay for human CCAAT/Enhancer Binding Protein (C/EBP) beta (AID 2282927); conditions: HepG2 Attagene cis-factorial transcription factor reporter; actives raise or lower the signal
Chain of CCAAT/enhancer-binding protein beta (Homo sapiens) (P17676 whole entry, looked up): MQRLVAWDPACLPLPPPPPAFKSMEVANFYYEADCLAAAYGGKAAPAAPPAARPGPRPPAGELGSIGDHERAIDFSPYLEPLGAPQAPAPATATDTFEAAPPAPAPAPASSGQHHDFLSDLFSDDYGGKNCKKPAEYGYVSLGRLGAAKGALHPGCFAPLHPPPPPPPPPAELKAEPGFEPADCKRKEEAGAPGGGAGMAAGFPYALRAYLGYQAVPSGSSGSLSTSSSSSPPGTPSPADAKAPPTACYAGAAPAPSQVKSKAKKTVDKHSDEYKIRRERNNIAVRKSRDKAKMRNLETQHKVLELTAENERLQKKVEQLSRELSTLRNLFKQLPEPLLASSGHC
Summary of the method: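 RT-PCR/capillary electrophoresis fluorescence of reporter mRNA, 24 h post-dose, in HepG2 cells carrying transfected cis-promoter reporter units. Bidirectional curve fitting against DMSO baseline captures gain or loss of signal.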

[3] = ATG_CMV_CIS: Attagene CIS-FACTORIAL HepG2 Assay for human CMV (Internal Marker) (AID 2282928); conditions: HepG2 CMV promoter reporter, transcription factor profiling; actives raise or lower the signal;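 also: endpoint acts as a background internal control marker rather than a target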
Summary of the method: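 Endogenous transcription factor activity read in HepG2 via transfected cis-promoter reporter units. After 24 h dosing, reporter mRNA measured by RT-PCR/capillary electrophoresis; gain or loss of signal fit relative to DMSO.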

[4] = ATG_DR4_LXR_CIS: Attagene CIS-FACTORIAL HepG2 Assay for human Liver X Receptor (LXR), DR4 submotif (AID 2282929); conditions: HepG2 Attagene DR4 cis-reporter, mRNA transcription; actives raise or lower the signal
Summary of the method: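 Cells were transfected with multiple reporter transcription units, exposed to chemicals for 24 hours, then lysed for RNA. Reporter mRNA induction was measured by RT-PCR with capillary electrophoresis detection and fitted in both directions relative to DMSO.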

[5] = ATG_AP_1_CIS: Attagene CIS-FACTORIAL HepG2 Assay for human Activator Protein 1 (AP-1) (AID 2282931); conditions: HepG2 Attagene cis-factorial AP-1 reporter mRNA; actives raise or lower the signal
Summary of the method: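 Endogenous transcription-factor activity in human HepG2 liver cells is read through a cis-promoter reporter transcript, sampled 24 h after dosing. Detection uses RT-PCR with capillary electrophoresis; values come from bidirectional fitting relative to DMSO.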

[6] = ATG_AP_2_CIS: Attagene CIS-FACTORIAL HepG2 Assay for human Activator Protein 2 (AP-2) (AID 2282932); conditions: HepG2 AP-2 cis-reporter, Attagene transcription factor profiling; actives raise or lower the signal
Summary of the method: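 Bidirectional curve fitting against DMSO was applied to reporter mRNA signals from HepG2 cells 24 h after dosing. Cis-promoter reporter units, transiently transfected, were read by RT-PCR plus capillary electrophoresis.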

[7] = ATG_BRE_CIS: Attagene CIS-FACTORIAL HepG2 Assay for human Bone Morphogenetic Protein (BMP) Response Element (BRE) (AID 2282933); conditions: HepG2 BMP response element reporter, Attagene transcription factor profiling; actives raise or lower the signal
Summary of the method: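 Gain- or loss-of-signal was derived by bidirectional fitting against DMSO controls. The signal came from reporter mRNA, measured by RT-PCR and capillary electrophoresis, in HepG2 cells transiently carrying multiple reporter units and dosed for 24 h.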

[8] = target: Retinoic acid receptor alpha (Homo sapiens) (UniProt P10276); assay: ATG_DR5_RAR_CIS: Attagene CIS-FACTORIAL HepG2 Assay for human Retinoic Acid Receptor Alpha (RARE), DR5 submotif (AID 2282934); conditions: HepG2 Attagene cis-factorial RARE DR5 reporter, mRNA; actives raise or lower the signal;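 as to AC50: reporter responds to endogenous RAR alpha beta and gamma in HepG2 not RARA alone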
Chain of Retinoic acid receptor alpha (Homo sapiens) (P10276 whole entry, looked up): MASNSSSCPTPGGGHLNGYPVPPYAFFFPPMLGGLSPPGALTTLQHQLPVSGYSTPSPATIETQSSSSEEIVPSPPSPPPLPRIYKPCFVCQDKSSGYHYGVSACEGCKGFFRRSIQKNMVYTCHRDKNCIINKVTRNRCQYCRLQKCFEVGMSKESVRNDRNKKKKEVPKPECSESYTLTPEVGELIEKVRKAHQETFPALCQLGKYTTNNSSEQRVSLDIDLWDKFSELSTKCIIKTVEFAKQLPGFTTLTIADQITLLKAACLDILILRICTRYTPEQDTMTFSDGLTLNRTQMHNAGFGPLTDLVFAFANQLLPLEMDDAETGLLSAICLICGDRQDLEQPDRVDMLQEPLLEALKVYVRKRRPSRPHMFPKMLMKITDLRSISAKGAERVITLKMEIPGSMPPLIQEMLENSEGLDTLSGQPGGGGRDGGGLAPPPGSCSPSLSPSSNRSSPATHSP
Summary of the method: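 HepG2 cells transiently transfected with multiplexed reporter units under cis (DR5 RARE) promoters, so endogenous transcription factor activity is measured. After 24 h compound exposure, reporter mRNA is quantified by RT-PCR with fluorescent labelling and capillary electrophoresis; bidirectional fitting versus DMSO.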

[9] = target: Aryl hydrocarbon receptor (Homo sapiens) (UniProt P35869); assay: ATG_Ahr_CIS: Attagene CIS-FACTORIAL HepG2 Assay for human Aryl Hydrocarbon Receptor (Ahr) (AID 2282930); conditions: HepG2 AhR cis-factorial reporter transcription; actives raise or lower the signal
Chain of Aryl hydrocarbon receptor (Homo sapiens) (P35869 whole entry, looked up): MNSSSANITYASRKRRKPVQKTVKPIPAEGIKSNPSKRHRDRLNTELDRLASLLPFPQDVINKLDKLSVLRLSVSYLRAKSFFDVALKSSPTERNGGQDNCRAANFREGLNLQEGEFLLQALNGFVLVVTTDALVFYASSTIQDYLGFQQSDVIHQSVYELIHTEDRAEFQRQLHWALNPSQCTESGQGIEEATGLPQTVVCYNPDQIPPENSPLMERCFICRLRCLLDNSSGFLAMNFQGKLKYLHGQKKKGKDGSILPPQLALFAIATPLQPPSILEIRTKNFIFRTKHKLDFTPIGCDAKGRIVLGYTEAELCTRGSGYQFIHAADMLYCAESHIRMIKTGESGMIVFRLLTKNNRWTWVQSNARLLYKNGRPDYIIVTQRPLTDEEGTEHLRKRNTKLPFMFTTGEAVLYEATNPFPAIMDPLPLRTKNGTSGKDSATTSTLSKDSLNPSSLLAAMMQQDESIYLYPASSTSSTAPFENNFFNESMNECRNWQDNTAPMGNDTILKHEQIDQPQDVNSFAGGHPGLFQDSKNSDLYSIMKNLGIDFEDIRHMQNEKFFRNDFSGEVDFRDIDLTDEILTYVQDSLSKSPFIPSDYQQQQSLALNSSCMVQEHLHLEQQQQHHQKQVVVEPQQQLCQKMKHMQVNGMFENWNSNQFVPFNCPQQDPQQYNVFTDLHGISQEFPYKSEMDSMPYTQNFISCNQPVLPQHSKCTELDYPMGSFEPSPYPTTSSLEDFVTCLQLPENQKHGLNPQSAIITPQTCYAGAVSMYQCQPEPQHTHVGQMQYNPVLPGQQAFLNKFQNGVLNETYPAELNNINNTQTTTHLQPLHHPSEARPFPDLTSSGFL
Summary of the method: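 HepG2 cells transiently transfected with cis-element-driven multiplexed reporter transcription units; endogenous transcription factor activity measured as reporter mRNA 24 h after dosing. RT-PCR, 6-FAM labelling, HpaI digestion, capillary electrophoresis; bidirectional fitting versus DMSO baseline.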

[10] = APR_HepG2_MitoMembPot_72hr: Apredica 72-hour HepG2 Assay for Mitochondrial Membrane Potential (AID 2282917); conditions: imaging, actives raise or lower the signal
Summary of the method: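 HepG2 cells exposed 72 h to compounds at 0.39–200 uM (0.5% v/v DMSO, duplicates); MitoTracker Red CMXRos 250 nM loaded 30 min before 3.7% formaldehyde fixation, imaged by HCS fluorescence. Bidirectional fit versus DMSO.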

[11] = APR_HepG2_MitoticArrest_72hr: Apredica 72-hour HepG2 Assay for Mitotic Arrest (AID 2282918); conditions: high-content imaging, actives raise or lower the signal
Summary of the method: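 Read-out is phospho-histone H3 immunofluorescence with Hoechst nuclear segmentation, imaged at 20x. Human HepG2 liver cells received ten concentrations (0.39–200 uM, final DMSO 0.5% v/v) for 72 hr before fixation. Gain or loss of signal was fitted relative to DMSO.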

[12] = APR_HepG2_MicrotubuleCSK_72hr: Apredica 72-hour HepG2 Assay for Microtubule CSK Stabilty (AID 2282919); conditions: HepG2 microtubule cytoskeleton, high-content imaging, actives raise or lower the signal
Summary of the method: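 HepG2 human liver cells were dosed for 72 h at ten concentrations from 0.39 to 200 uM in duplicate (0.5% v/v DMSO final). Fixed, permeabilized cells were immunostained for alpha-tubulin (Cy5) with a Hoechst counterstain and imaged at 20x.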

[13] = APR_HepG2_StressKinase_72hr: Apredica 72-hour HepG2 Assay for Stress Kinase (AID 2282921); conditions: HepG2 stress kinase (phospho-c-Jun) imaging, actives raise or lower the signal
Summary of the method: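 Dose 0.39–200 uM (10 pts, duplicate), 0.5% DMSO; 72 h; fix 3.7% formaldehyde 30 min RT; Triton permeabilize; anti-phospho-c-Jun/Cy3 + Hoechst 60 min RT; image 20x; fit gain/loss vs DMSO.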

[14] = APR_HepG2_StressKinase_24hr: Apredica 24-hour HepG2 Assay for Stress Kinase (AID 2282922); conditions: HepG2 stress kinase (phospho-c-Jun) imaging, actives raise or lower the signal
Summary of the method: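 HepG2 cells exposed 24 hr to compound at 0.39–200 uM (10 concentrations, duplicate), 0.5% v/v DMSO final. Fixed in 3.7% formaldehyde, permeabilized with Triton X-100, immunolabeled for phospho-c-Jun with Hoechst 33342; HCS fluorescence imaging, bidirectional fit versus DMSO.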

[15] = APR_HepG2_MitoMass_72hr: Apredica 72-hour HepG2 Assay for Mitochondrial Mass (AID 2282924); conditions: high-content imaging, actives raise or lower the signal;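 also: MitoTracker Red CMXRos stain intensity per cell imaged as mitochondrial mass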
Summary of the method: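 HepG2 cells were exposed for 72 hr to compounds at 0.39–200 uM (ten concentrations, duplicate, 0.5% v/v DMSO final). Live cells were stained with 250 nM MitoTracker Red CMXRos for 30 min, then fixed in 3.7% formaldehyde and imaged by HCS fluorescence.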

[16] = APR_HepG2_NuclearSize_72hr: Apredica 72-hour HepG2 Assay for Nuclear Size (AID 2282925); conditions: high-content imaging, actives raise or lower the signal
Summary of the method: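 HepG2 cells were exposed to compounds at ten concentrations from 0.39 to 200 uM (duplicate, 0.5% DMSO final) for 72 hr. After fixation in 3.7% formaldehyde, nuclei were stained with Hoechst 33342 (2 ug/mL) and imaged at 20x.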

[17] = APR_HepG2_p53Act_72hr: Apredica 72-hour HepG2 Assay for p53 Activation (AID 2282923); conditions: high-content imaging, actives raise or lower the signal;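 also: average cellular p53 protein immunofluorescence intensity in HepG2 cells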
Summary of the method: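 10-pt conc. 0.39–200 uM, duplicate, 0.5% DMSO; 72 hr exposure; 3.7% formaldehyde fix, 0.5% Triton perm; sheep anti-p53/Cy5 + Hoechst; ArrayScan 20x, 6 images/well; gain/loss fit vs DMSO.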

Measured: AC50

FC(F)=C(F)C(F)(F)C(F)(F)C(F)(F)C(F)(F)C(F)(F)C(F)(F)F
inactive: [1] | [2] | [3] | [4] | [5] | [6] | [7] | [8]

O=S(=O)(O)CCC(F)(F)C(F)(F)C(F)(F)C(F)(F)C(F)(F)C(F)(F)F
inactive: [1] | [2] | [3] | [4] | [9] | [5] | [6] | [7] | [8]

C[C@@H](Oc1ccc(CNC(=O)c2cccnc2Oc2ccc3c(c2)OCO3)c(F)c1)C(=O)O
not listed: [8] | [9] | [17]
inactive: all other assays above

Cc1cccc(O)c1C
inactive: [1] | [2] | [3] | [4] | [9] | [5] | [6] | [7] | [8]

OC(O)(C(F)C(O)(O)C(F)(F)F)C(F)(F)F
inactive: [1] | [9] | [5] | [7] | [8]
active: [2] 78.9 µM and 82.9 µM | [3] 9 µM and 6.13 µM | [4] 37.9 µM and 4.59 µM | [6] 71 µM and 18.9 µM | [7] 6.79 µM

COCc1nnc(-c2ccc[n+]([O-])c2)n1-c1c(Cl)c(Cl)cc2[nH]c(=O)c(=O)[nH]c12
not listed: [17]
inactive: all other assays above

O=C(N[C@H](CO)[C@H](O)c1ccc([N+](=O)[O-])cc1)C(Cl)Cl
inactive: [1] | [2] | [3] | [4] | [9] | [5] | [6] | [7] | [8]

S=P(N1CC1)(N1CC1)N1CC1
inactive: [1] | [2] | [3] | [4] | [9] | [5] | [6] | [7] | [8]
active: [4] 157 µM

C=CCc1cc(S(=O)(=O)c2ccc(O)c(CC=C)c2)ccc1O
active: [11] 71.3 µM | [15] 58.5 µM | [16] 79.1 µM | [3] 27.9 µM | [4] 20.4 µM | [5] 23.2 µM | [7] 22.1 µM
not listed: [17]
inactive: all other assays above

O=c1[nH]cnc2c1ncn2[C@H]1CC[C@@H](CO)O1
not listed: [9] | [17]
inactive: all other assays above

O=C(Cl)C(F)(F)C(F)(F)C(F)(F)C(=O)Cl
inactive: [1] | [2] | [3] | [4] | [9] | [5] | [6] | [7] | [8]

O=C(O)[C@H](O)[C@@H](O)C(=O)O
not listed: [8] | [9] | [17]
inactive: all other assays above

FC(F)C(F)(F)COCC1CO1 (configuration not stated)
inactive: [1] | [2] | [3] | [4] | [5] | [6] | [7] | [8]

CC(C)CCCCCCOC(=O)C1CCCCC1C(=O)OCCCCCCC(C)C (configuration not stated)
active: [9] 84.8 µM
not listed: [17]
inactive: all other assays above

NCC(F)(F)C(F)(F)C(F)(F)C(F)(F)F
inactive: [1] | [2] | [3] | [4] | [5] | [6] | [7] | [8]

O=C(O)CO
inactive: [1] | [2] | [3] | [4] | [9] | [5] | [6] | [7] | [8]

c1ccc2ncccc2c1
active: [9] 41.9 µM
not listed: [8]
inactive: all other assays above

OCCOCCOCCO
not listed: [8] | [9]
inactive: all other assays above

CCOC(N)=O
not listed: [8] | [9]
inactive: all other assays above

C=CN1CCCC1=O
not listed: [8] | [9]
inactive: all other assays above

OCCC(F)(F)C(F)(F)C(F)(F)C(F)(F)F
inactive: [1] | [2] | [3] | [4] | [5] | [6] | [7] | [8]

C[Si](C)(C)C(F)(F)C(F)(F)C(F)(F)F
inactive: [1] | [2] | [3] | [4] | [5] | [6] | [7] | [8]

Cc1nc(-c2ccccn2)ncc1C(=O)Nn1cc(C)c2cc(F)ccc21
active: [11] 72.2 µM
not listed: [9] | [17]
inactive: all other assays above

OCc1c[nH]c2ccccc12
active: [3] 25.1 µM | [4] 69 µM and 62.6 µM and 49.8 µM | [5] 47.2 µM [middle of 5 runs] | [7] 48.6 µM and 85.4 µM and 50.3 µM
inactive: [1] | [2] | [3] | [4] | [6] | [7] | [8]

c1ccc(C(O[C@@H]2CCCN(CCc3ccc4c(c3)OCO4)C2)c2ccccc2)cc1
active: [11] 57.8 µM | [13] 100 µM | [17] 63.3 µM | [15] 99.7 µM | [3] 50.8 µM | [4] 47.4 µM | [5] 52.1 µM | [7] 33 µM
inactive: [10] | [12] | [14] | [16] | [1] | [2] | [6]

OC[C@H]1O[C@@](CO)(O[C@H]2O[C@H](CO)[C@@H](O)[C@H](O)[C@H]2O)[C@@H](O)[C@@H]1O
not listed: [17]
inactive: all other assays above

FC(F)(F)C(F)(F)C(F)(F)C(F)(F)C(F)(F)C(F)(F)I
active: [8] 103 µM
inactive: [1] | [2] | [3] | [4] | [5] | [6] | [7] | [8]

FC(F)(F)COC(OCC(F)(F)F)OCC(F)(F)F
inactive: [1] | [2] | [3] | [4] | [9] | [5] | [6] | [7] | [8]
